Data published in ChEMBL document CHEMBL2218924, “A broad activity screen in support of a chemogenomic map for kinase signalling research and drug discovery” (Biochem J, 2013).

Tests used:
[1] = target: T1, Serine/threonine-protein kinase 17A (Homo sapiens) (UniProt Q9UEE5); details: at 10 µM
T1 sequence (whole entry): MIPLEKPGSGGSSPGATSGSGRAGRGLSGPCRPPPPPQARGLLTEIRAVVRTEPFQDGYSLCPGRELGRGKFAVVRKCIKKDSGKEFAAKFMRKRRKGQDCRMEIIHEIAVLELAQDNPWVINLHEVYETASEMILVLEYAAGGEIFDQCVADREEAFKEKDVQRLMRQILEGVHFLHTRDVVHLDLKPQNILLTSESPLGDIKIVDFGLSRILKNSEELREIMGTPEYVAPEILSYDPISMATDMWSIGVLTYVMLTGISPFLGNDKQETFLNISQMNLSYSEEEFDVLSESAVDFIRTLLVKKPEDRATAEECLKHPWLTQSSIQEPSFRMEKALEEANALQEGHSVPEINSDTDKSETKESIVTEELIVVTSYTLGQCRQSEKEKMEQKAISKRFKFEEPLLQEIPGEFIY

[2] = target: T2, Dual specificity tyrosine-phosphorylation-regulated kinase 2 (Homo sapiens) (UniProt Q92630); details: at 1 µM
T2 sequence (whole entry): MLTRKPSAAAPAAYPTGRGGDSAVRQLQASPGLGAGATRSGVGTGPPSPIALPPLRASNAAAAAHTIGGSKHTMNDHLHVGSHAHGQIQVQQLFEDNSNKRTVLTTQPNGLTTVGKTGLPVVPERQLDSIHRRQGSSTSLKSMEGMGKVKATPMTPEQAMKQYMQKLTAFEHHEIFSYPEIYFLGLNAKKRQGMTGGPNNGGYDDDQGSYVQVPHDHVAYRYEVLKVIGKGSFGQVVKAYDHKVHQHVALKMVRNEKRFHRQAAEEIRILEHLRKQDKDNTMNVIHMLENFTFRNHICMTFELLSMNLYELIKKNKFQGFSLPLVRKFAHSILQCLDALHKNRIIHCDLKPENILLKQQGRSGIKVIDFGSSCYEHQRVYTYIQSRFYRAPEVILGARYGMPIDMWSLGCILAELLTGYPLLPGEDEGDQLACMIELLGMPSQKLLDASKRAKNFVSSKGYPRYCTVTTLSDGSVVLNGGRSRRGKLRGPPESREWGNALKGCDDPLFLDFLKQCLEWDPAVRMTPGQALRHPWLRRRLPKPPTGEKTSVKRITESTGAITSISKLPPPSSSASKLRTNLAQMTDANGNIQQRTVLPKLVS

[3] = target: T2, Dual specificity tyrosine-phosphorylation-regulated kinase 2 (Homo sapiens); details: at 10 µM
[4] = target: T3, Ephrin type-A receptor 1 (Homo sapiens) (UniProt P21709); details: at 1 µM
T3 sequence (whole entry): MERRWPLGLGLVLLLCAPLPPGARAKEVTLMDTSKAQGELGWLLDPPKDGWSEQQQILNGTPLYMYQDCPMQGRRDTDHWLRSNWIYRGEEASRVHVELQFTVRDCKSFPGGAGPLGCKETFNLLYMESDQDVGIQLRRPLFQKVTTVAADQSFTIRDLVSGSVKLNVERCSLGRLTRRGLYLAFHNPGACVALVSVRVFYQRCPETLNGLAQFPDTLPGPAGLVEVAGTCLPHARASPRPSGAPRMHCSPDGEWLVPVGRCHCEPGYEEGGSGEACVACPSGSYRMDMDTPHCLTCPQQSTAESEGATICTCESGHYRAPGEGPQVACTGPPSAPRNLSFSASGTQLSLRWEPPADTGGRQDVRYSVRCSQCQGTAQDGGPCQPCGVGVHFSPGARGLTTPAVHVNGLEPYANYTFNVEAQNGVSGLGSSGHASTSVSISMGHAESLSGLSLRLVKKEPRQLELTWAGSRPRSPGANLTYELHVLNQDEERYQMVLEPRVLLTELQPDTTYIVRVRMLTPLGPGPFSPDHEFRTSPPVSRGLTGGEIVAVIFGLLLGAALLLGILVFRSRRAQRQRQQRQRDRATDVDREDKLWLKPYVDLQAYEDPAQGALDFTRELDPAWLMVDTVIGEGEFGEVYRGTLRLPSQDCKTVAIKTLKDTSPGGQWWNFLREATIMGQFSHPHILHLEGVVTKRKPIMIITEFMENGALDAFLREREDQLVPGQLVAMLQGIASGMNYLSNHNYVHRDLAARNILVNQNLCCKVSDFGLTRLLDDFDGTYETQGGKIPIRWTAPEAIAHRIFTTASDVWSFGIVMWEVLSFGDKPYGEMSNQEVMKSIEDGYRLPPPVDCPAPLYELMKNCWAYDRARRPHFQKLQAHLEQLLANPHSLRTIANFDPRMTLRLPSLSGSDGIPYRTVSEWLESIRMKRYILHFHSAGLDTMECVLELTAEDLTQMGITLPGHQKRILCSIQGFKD

[5] = target: T3, Ephrin type-A receptor 1 (Homo sapiens); details: at 10 µM
[6] = target: Ephrin type-A receptor 2 (Homo sapiens) (UniProt P29317); details: at 1 µM
[7] = target: Ephrin type-A receptor 2 (Homo sapiens) (UniProt P29317); details: at 10 µM
[8] = target: T4, Ephrin type-A receptor 3 (Homo sapiens) (UniProt P29320); details: at 1 µM
T4 sequence (whole entry): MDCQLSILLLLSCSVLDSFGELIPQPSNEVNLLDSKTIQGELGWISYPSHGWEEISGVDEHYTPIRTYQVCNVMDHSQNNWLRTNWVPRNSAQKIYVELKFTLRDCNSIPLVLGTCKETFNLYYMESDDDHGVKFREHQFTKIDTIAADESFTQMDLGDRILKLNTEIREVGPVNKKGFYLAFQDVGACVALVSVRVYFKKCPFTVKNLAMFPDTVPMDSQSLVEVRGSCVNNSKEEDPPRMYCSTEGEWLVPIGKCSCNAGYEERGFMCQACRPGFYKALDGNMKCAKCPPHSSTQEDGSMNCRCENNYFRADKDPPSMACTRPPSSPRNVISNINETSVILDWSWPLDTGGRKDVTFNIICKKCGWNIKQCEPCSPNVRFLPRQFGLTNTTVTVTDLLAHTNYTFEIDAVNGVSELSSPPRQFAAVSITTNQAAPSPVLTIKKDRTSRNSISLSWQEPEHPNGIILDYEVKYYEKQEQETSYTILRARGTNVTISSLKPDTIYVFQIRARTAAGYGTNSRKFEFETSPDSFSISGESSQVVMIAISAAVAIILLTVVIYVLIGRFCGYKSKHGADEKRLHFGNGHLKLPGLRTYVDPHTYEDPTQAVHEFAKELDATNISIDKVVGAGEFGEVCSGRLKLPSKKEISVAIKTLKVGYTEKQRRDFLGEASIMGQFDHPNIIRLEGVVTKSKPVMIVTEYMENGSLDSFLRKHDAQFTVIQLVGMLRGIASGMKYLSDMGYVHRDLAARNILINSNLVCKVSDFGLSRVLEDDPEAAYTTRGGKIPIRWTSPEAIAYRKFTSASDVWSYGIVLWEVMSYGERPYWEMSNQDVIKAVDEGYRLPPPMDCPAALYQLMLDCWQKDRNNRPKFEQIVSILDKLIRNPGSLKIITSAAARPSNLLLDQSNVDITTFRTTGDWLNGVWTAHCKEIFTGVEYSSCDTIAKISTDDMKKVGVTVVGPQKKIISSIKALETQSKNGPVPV

[9] = target: T4, Ephrin type-A receptor 3 (Homo sapiens); details: at 10 µM
[10] = target: Ephrin type-A receptor 4 (Homo sapiens) (UniProt P54764); details: at 1 µM
[11] = target: Ephrin type-A receptor 4 (Homo sapiens) (UniProt P54764); details: at 10 µM
[12] = target: Ephrin type-A receptor 5 (Homo sapiens) (UniProt P54756); details: at 1 µM
[13] = target: Ephrin type-A receptor 5 (Homo sapiens) (UniProt P54756); details: at 10 µM
[14] = target: Ephrin type-A receptor 7 (Homo sapiens) (UniProt Q15375); details: at 1 µM
[15] = target: Ephrin type-A receptor 7 (Homo sapiens) (UniProt Q15375); details: at 10 µM
[16] = target: T5, Ephrin type-A receptor 8 (Homo sapiens) (UniProt P29322); details: at 1 µM
T5 sequence (whole entry): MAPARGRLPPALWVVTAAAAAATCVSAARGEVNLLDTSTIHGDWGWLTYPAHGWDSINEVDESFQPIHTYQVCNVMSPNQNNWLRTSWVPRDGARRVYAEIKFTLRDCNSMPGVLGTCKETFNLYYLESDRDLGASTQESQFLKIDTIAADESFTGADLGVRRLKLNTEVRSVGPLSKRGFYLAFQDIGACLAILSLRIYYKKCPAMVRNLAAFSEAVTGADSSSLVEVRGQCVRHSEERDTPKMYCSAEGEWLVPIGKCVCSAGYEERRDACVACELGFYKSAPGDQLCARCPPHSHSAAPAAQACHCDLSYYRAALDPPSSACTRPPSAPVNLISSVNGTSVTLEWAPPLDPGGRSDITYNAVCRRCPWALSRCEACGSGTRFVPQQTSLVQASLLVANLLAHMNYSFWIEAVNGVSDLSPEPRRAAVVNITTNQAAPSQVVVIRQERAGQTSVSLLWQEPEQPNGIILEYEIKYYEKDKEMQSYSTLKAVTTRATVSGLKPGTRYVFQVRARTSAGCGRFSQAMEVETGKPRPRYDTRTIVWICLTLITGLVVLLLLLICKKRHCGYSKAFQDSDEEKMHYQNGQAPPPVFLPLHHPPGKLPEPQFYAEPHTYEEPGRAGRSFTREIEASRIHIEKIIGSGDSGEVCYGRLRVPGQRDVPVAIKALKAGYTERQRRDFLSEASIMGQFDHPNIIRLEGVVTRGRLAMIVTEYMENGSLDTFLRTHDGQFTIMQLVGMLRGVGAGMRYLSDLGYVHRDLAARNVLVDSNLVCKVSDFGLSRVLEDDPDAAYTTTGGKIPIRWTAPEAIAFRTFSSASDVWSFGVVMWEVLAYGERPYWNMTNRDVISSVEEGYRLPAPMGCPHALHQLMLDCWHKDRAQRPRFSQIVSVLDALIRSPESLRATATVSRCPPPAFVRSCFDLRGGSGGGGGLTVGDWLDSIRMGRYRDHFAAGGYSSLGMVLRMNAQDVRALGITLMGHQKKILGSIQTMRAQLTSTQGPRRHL

[17] = target: T5, Ephrin type-A receptor 8 (Homo sapiens); details: at 10 µM
[18] = target: T6, Ephrin type-B receptor 1 (Homo sapiens) (UniProt P54762); details: at 1 µM
T6 sequence (whole entry): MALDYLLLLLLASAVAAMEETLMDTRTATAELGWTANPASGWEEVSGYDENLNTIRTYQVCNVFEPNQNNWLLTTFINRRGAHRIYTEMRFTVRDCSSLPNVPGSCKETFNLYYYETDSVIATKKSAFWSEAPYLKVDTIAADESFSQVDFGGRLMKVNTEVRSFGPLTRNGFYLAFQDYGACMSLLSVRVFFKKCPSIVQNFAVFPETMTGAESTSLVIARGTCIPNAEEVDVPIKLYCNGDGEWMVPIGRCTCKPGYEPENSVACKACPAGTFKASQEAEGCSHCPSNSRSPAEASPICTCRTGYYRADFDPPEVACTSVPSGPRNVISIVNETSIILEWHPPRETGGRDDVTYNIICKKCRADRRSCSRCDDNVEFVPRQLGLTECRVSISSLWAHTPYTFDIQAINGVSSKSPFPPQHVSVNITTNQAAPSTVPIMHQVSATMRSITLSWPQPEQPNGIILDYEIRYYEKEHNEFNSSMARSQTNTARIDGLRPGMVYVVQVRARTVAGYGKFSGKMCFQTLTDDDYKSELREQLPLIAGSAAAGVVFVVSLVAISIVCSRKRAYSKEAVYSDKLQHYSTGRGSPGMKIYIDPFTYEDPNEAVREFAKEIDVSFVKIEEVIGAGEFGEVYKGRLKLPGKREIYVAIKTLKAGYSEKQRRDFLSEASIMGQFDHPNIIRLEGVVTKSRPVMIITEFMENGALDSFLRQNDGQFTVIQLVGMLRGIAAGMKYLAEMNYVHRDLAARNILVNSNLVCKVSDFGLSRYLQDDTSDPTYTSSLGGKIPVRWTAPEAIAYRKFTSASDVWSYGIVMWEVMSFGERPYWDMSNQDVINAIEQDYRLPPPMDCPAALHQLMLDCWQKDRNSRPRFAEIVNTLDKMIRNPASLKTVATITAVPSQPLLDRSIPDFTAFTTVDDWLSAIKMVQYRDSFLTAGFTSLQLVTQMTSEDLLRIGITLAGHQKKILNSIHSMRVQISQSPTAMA

[19] = target: Epidermal growth factor receptor (Homo sapiens) (UniProt P00533); details: at 1 µM
[20] = target: Epidermal growth factor receptor (Homo sapiens) (UniProt P00533); details: at 10 µM

Ephrin type-A receptor 7 (Homo sapiens), sequence (Q15375 28-998 limits assumed): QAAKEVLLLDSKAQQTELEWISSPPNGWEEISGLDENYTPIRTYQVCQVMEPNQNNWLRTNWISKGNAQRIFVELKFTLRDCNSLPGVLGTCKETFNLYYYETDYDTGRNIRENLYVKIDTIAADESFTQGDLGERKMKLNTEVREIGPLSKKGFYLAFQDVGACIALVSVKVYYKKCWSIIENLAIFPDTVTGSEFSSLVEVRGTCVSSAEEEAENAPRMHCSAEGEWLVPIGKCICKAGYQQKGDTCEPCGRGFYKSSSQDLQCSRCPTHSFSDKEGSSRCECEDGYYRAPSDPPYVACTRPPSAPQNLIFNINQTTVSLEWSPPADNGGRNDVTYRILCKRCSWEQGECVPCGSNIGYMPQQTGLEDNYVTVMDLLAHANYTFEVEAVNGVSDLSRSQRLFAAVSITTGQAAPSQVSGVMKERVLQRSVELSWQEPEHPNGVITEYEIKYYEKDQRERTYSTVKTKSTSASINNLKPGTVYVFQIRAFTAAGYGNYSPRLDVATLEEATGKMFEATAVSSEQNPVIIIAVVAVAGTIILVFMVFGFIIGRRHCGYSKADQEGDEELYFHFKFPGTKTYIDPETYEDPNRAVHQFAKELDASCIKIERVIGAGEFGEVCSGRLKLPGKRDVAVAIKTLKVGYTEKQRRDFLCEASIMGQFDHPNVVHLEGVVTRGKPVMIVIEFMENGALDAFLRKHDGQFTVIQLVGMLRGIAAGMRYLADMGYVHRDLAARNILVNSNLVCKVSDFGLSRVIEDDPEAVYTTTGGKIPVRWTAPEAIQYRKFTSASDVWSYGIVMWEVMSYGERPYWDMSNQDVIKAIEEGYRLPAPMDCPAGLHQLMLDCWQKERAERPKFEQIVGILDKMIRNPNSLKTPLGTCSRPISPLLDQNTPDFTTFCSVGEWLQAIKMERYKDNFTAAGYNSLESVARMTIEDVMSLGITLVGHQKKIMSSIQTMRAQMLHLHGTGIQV
Ephrin type-A receptor 4 (Homo sapiens), sequence (P54764 whole entry): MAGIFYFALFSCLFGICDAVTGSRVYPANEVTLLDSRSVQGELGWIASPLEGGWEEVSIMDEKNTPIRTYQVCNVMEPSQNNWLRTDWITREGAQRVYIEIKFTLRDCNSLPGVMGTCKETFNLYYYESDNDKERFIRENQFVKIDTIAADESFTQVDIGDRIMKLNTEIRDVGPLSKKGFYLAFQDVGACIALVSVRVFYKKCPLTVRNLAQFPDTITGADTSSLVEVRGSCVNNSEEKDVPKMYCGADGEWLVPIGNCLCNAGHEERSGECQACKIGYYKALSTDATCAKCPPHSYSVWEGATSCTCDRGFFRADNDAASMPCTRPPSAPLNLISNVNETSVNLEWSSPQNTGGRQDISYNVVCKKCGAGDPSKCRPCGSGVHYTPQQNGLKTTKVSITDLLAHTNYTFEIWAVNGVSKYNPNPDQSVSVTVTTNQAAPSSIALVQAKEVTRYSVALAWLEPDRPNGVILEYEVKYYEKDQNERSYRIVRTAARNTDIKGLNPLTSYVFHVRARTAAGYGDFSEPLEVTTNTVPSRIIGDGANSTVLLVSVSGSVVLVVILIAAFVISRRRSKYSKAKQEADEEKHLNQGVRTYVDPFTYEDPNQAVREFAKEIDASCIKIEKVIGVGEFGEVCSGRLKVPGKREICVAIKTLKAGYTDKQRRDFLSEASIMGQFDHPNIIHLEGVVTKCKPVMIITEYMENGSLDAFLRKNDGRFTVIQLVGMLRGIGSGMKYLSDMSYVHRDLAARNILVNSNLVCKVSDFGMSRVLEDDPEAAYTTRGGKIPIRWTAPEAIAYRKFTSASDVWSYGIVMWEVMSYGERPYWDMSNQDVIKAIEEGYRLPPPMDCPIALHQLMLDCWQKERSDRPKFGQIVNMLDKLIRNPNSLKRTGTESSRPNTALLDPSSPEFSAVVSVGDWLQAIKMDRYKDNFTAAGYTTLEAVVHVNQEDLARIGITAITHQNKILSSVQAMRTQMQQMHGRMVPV
Ephrin type-A receptor 2 (Homo sapiens), sequence (P29317 whole entry): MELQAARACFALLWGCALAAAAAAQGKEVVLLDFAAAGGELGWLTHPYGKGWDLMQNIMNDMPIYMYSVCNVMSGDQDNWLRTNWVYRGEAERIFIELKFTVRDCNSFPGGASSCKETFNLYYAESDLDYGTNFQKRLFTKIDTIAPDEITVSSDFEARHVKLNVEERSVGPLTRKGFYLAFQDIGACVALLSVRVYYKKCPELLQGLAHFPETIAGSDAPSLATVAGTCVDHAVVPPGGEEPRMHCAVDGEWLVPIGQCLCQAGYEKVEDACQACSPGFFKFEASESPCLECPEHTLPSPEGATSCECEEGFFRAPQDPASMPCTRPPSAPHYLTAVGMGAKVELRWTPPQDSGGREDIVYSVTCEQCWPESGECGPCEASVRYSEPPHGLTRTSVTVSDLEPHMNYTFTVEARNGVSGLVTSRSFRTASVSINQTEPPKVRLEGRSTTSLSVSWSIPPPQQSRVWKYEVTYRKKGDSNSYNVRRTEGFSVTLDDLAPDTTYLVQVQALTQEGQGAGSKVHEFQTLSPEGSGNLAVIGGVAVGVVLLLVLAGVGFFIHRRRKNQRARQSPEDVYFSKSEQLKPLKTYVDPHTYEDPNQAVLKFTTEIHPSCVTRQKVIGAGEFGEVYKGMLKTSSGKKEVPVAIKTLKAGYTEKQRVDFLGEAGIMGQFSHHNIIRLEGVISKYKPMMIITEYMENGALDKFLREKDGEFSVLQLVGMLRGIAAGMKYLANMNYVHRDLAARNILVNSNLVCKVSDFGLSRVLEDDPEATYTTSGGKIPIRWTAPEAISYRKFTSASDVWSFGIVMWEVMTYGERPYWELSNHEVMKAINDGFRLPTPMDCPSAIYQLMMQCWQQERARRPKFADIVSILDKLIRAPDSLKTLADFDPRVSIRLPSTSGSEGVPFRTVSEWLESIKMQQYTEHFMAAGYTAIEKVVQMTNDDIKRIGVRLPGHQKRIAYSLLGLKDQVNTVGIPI
Ephrin type-A receptor 5 (Homo sapiens), sequence (P54756 whole entry): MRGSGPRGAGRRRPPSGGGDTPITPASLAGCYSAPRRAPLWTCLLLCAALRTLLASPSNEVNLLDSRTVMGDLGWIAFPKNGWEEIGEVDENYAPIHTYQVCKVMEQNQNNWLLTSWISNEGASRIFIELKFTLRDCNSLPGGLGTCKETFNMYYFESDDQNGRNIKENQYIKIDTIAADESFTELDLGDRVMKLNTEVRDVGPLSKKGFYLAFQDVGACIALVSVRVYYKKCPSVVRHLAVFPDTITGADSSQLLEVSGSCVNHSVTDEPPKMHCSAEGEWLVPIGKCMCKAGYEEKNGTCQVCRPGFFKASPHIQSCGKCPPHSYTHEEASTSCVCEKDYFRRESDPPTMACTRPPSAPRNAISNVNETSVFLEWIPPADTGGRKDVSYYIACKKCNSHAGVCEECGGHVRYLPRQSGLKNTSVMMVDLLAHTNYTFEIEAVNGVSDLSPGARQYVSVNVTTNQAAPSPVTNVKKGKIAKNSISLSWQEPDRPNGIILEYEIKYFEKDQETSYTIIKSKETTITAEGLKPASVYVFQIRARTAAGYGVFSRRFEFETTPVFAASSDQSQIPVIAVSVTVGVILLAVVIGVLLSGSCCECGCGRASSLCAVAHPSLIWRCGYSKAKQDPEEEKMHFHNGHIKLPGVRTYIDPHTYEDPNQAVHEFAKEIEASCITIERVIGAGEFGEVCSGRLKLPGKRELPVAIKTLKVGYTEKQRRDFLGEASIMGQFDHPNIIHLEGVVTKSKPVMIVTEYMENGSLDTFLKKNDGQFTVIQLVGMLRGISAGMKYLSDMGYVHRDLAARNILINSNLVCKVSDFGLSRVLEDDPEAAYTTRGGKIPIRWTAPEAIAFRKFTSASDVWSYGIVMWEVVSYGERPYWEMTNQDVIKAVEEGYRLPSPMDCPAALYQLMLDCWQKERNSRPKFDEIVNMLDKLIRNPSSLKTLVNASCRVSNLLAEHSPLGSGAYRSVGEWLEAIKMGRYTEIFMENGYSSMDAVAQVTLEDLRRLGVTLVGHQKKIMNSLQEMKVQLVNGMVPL

| SMILES | residual activity [1] | residual activity [2] | residual activity [3] | residual activity [4] | residual activity [5] | residual activity [6] | residual activity [7] | residual activity [8] | residual activity [9] | residual activity [10] | residual activity [11] | residual activity [12] | residual activity [13] | residual activity [14] | residual activity [15] | residual activity [16] | residual activity [17] | residual activity [18] | residual activity [19] | residual activity [20] |
| --- | --- | --- | --- | --- | --- | --- | --- | --- | --- | --- | --- | --- | --- | --- | --- | --- | --- | --- | --- | --- |
| Cc1nc(-c2ccccc2)c(-c2ccncc2)o1 | 77% | 99% | 87% | 103% | 81% | 93% | 59% | 92% | 77% | 109% | 102% | 35% | 29% | 94% | 89% | 65% | 54% | 63% |  |  |
| CC[n+]1c(/C=C/N(C)c2ccccc2)n(-c2ccccc2)c2ccc(-c3nc4ccccc4s3)cc21 | 68% | 99% | 103% | 100% | 100% | 109% | 90% | 116% | 92% | 106% | 85% | 120% | 110% | 108% | 96% | 114% |  | 103% |  |  |
| COc1cc2ncc(-c3ccccc3)nc2cc1OC |  | 93% | 99% | 90% | 94% |  | 93% |  |  |  |  |  |  |  | 94% |  |  |  |  |  |
| N#Cc1cnc2cnc(NCc3cccnc3)cc2c1Nc1ccc(F)c(Cl)c1 | 32% |  |  | 95% | 79% | 96% | 87% | 96% | 72% | 103% | 76% | 56% | 46% |  |  |  |  | 100% |  |  |
| C[C@@H](N)[C@H]1CC[C@H](C(=O)Nc2ccncc2)CC1 | 67% | 101% | 91% | 101% | 96% | 96% | 98% | 103% | 97% | 95% |  | 84% |  | 96% | 90% | 105% | 108% | 101% |  |  |
| O=C1Nc2cc(Br)ccc2/C1=C1/Nc2ccccc2/C1=N\O | 10% |  |  | 99% | 92% | 27% | 20% | 25% | 3% | 109% | 98% | 37% | 42% | 68% | 20% | 69% | 82% | 34% | 66% | 33% |
